Results: PubChem BioAssay
For some assays here: Measured potencies and affinities stand elsewhere. The source made the active and inactive calls. Unless noted, how the calls were made is not given here.

Experiments:
[1] = antimalarial activity against Dd2 strain (AID 2302;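 active means growth inhibition above 50% at the single 2 µM test dose, taken to imply half-maximal potency below 2 µM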;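 further: 0% = DMSO untreated growth and 100% = chloroquine plus artemisinin killed control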); details: P. falciparum Dd2 in RBCs, LDH growth readout, 72 h; at 2 µM; hits give high values
[2] = HepG2 cytotoxicity, primary screen, cytotoxicity control for P. falciparum antimalarial project, cell-based, ATP luminescence (AID 2303;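 active means inhibition above 50%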;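 further: 0% = DMSO wells and 100% = digitonin-killed cells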); details: HepG2 viability, 24-48 h, at 10 µM, hits give high values
[3] = biological target: L-lactate dehydrogenase (Plasmodium falciparum (isolate CDC / Honduras)) (UniProt Q27743); assay: PfLDH activity inhibition – cell lysate, 3D7 strain, counter-screen for P. falciparum growth inhibition project (AID 2304);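 further: 0% = vehicle and 100% = reference inhibitor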; details: P. falciparum 3D7 crude extract, LDH APAD/NBT absorbance; at 2 µM; hits give high values
[4] = inhibition of 3D7 malaria parasite growth – strain 3D7 (AID 2306);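 further: 0% = DMSO wells and 100% = chloroquine plus artemisinin control wells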; details: P. falciparum 3D7 erythrocytic growth, LDH absorbance, 72 h; at 2 µM; hits give high values
[5] = biological target: Calcium-dependent protein kinase 1 (Plasmodium falciparum (isolate 3D7)) (UniProt P62344); assay: PfCDPK1 kinase inhibitors, biochemical, TCAMS library (AID 1159585; cut-off not given, nearly all actives have IC50 up to about 0.98 µM;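 further: inhibitors leave more ATP so luminescence rises with inhibition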); details: recombinant PfCDPK1, Kinase-Glo ATP depletion luminescence
[6] = biological target: Plasmodium falciparum protein kinase 6 (PK6, PF3D7_1337100) (UniProt Q8IDW1); assay: PfPK6 kinase inhibitors, biochemical, TCAMS library (AID 1159586); details: recombinant PfPK6, Kinase-Glo ATP depletion luminescence
[7] = biological target: Protein kinase 7 (PK7), Plasmodium falciparum 3D7 (PF3D7_0213400) (UniProt Q7YTF7); assay: inhibition of Plasmodium PK7 catalytic activity – biochemical, TCAMS antimalarial set, Kinase-Glo luminescence (AID 1159587); details: recombinant PfPK7, Kinase-Glo ATP depletion luminescence
[8] = biological target: Calcium-dependent protein kinase 4 (Plasmodium falciparum (isolate 3D7)) (UniProt Q8IBS5); assay: PfCDPK4 kinase inhibitors, biochemical, TCAMS library (AID 1159588; cut-off not given, nearly all actives have IC50 up to about 0.91 µM); details: recombinant PfCDPK4, Kinase-Glo ATP depletion luminescence
Chain of Calcium-dependent protein kinase 4 (Plasmodium falciparum (isolate 3D7)) (Q8IBS5 whole entry, looked up): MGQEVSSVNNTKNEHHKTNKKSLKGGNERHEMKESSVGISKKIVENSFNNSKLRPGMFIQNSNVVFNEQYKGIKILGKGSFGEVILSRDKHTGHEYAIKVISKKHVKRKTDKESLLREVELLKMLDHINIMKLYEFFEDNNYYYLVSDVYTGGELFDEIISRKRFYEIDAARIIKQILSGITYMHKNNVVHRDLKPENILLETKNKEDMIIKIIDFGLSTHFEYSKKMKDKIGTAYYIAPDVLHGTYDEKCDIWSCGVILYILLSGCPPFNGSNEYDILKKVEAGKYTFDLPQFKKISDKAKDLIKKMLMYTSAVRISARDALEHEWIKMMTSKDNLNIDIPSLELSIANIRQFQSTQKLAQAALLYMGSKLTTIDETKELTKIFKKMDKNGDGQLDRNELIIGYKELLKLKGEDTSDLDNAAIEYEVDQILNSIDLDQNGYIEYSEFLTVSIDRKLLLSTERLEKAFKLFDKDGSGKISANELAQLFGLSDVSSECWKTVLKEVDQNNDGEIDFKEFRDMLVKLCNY

Chain of L-lactate dehydrogenase (Plasmodium falciparum (isolate CDC / Honduras)) (Q27743 whole entry, looked up): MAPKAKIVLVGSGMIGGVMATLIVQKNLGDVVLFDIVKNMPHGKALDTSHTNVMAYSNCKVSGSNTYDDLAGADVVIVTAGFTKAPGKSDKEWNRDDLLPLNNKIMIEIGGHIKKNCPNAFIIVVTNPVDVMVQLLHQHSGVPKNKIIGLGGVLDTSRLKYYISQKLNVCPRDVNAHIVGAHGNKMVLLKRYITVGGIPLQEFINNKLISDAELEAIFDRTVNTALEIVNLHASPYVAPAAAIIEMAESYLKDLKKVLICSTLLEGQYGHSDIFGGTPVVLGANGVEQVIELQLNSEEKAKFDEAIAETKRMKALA
Chain of Calcium-dependent protein kinase 1 (Plasmodium falciparum (isolate 3D7)) (P62344 whole entry, looked up): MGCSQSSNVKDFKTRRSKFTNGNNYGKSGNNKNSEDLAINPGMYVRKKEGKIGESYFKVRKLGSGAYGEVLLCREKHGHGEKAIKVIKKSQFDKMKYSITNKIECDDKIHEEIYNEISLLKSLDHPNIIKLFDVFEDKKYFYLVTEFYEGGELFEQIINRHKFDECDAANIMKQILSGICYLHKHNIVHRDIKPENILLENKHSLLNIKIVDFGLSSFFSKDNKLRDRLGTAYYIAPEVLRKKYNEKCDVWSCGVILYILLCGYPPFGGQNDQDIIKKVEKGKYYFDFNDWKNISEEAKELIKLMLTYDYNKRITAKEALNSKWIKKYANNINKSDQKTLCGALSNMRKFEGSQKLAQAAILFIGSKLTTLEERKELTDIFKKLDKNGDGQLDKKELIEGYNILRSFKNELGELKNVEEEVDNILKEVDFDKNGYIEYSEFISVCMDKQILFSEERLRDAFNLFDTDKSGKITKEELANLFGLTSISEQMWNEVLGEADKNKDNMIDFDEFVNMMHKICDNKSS
Chain of Protein kinase 7 (PK7), Plasmodium falciparum 3D7 (PF3D7_0213400) (Q7YTF7 1-343): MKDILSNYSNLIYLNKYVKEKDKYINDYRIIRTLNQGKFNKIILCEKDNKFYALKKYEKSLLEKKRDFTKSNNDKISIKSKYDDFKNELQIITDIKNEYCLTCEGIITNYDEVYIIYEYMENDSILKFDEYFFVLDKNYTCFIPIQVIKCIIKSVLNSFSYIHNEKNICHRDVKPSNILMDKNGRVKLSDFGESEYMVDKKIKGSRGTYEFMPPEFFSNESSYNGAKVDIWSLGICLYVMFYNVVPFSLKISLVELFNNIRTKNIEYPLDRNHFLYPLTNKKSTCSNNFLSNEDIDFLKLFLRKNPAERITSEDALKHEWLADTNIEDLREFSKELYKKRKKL
Chain of Plasmodium falciparum protein kinase 6 (PK6, PF3D7_1337100) (Q8IDW1 1-305): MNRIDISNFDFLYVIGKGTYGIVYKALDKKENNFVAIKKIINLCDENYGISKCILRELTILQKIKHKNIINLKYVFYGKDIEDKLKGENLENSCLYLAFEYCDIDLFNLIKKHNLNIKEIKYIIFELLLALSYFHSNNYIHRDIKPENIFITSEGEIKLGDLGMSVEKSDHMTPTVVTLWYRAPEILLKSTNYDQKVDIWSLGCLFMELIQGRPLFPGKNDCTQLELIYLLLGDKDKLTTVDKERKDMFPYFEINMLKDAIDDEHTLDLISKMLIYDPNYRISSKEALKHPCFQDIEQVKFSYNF

Row | Structure (SMILES) | growth inhibition [1] | inhibition [2] | inhibition [3] | growth inhibition [4] | outcome [5] | outcome [6] | outcome [7] | outcome [8]
1 | CCOCCCn1c(=N)c(C(=O)NCc2ccc(F)cc2)cc2c(=O)n3cccc(C)c3nc21 | 40% (inactive) | 21% (inactive) | 5% (inactive) | 101% (active) | inactive | inactive | inactive | inactive
2 | CN1CCN(CC(=O)Nc2cccc(-c3ccc(-c4nc5ccc(F)cc5[nH]4)s3)c2)CC1 | 94% (active) | 71% (active) | -4% (inactive) | 101% (active) | inactive | inactive | inactive | inactive
3 | Cc1cc(NC(=O)N=C(N)N)ccc1Cl | 15% (inactive) | 11% (inactive) | 2% (inactive) | 100% (active) | inactive | inactive | inactive | inactive
4 | O=C(/C=C/c1ccc(Cl)c(Cl)c1)NCCCCCCN1CCN(C(=O)Nc2ccc(Cl)c(C(F)(F)F)c2)CC1 | 43% (inactive) | 47% (inactive) | -6% (inactive) | 99% (active) | inactive | inactive | inactive | inactive
5 | CCN(C(=O)CSc1cc(C)c2cc(C)cc(C)c2n1)C1CCS(=O)(=O)C1 (stereo not given) | 82% (active) | 5% (inactive) | -1% (inactive) | 97% (active) | inactive | inactive | inactive | inactive
6 | CC(C)[C@H](NC(=O)c1ccc(O)c(-c2cccc(C(F)(F)F)c2)c1)C(=O)NCCN1CCCCC1 | 29% (inactive) | 3% (inactive) | 2% (inactive) | 99% (active) | inactive | inactive | inactive | inactive
7 | COc1ccc2c(NN=Cc3cccc(Cl)c3)cc(C)nc2c1 | 99% (active) | 3% (inactive) | 3% (inactive) | 103% (active) | inactive | inactive | inactive | inactive
8 | COc1ccccc1CCNc1nc(C)cc(N[C@@H](CC(C)C)C(=O)NCc2cccs2)n1 | 31% (inactive) | 20% (inactive) | 0% (inactive) | 96% (active) | inactive | inactive | inactive | inactive
9 | CCNc1cc(C(=O)N[C@@H](Cc2ccccc2)[C@H](O)CNC2CCC(C)(C)C2)cc(N2CCCCS2(=O)=O)c1 (stereo not given in full) | 98% (active) | 3% (inactive) | 6% (inactive) | 96% (active) | inactive | inactive | inactive | inactive
10 | COc1ccccc1CNC(=O)c1cc(Br)cc(N2CCN(c3ccncc3)CC2)c1 | 76% (active) | 43% (inactive) | 0% (inactive) | 95% (active) | inactive | inactive | inactive | inactive
11 | Clc1nc2ccccn2c1C=Cc1ccc2ccccc2n1 | 75% (active) | -31% (inactive) | -6% (inactive) | 86% (active) | inactive | inactive | inactive | inactive
12 | O=S(=O)(c1cc(Cl)sc1Cl)N(CCC(O)(C(F)(F)F)C(F)(F)F)Cc1cccc(O)c1 | 97% (active) | -4% (inactive) | 5% (inactive) | 98% (active) | inactive | inactive | inactive | inactive
13 | COc1cc(O)c2c(=O)c(OC)c(-c3cccc(Cl)c3OCC(=O)O)oc2c1OC | -2% (inactive) | -6% (inactive) | -1% (inactive) | 100% (active) | inactive | inactive | inactive | inactive
14 | Cc1ccc(O)c(C(=O)c2cc(C(=O)Nc3ccccc3C)c(=O)n(-c3ccccc3C)c2)c1 | 81% (active) | -15% (inactive) | -8% (inactive) | 98% (active) | inactive | inactive | inactive | inactive
15 | CCCc1cc(NC2CCN(C)CC2)nc(Nc2ccc(F)cc2)n1 | 16% (inactive) | 20% (inactive) | -7% (inactive) | 95% (active) | inactive | inactive | inactive | inactive
16 | Cc1cc(CN2CC[C@H](NC(=O)c3ccc(Cl)c(Cl)c3)C2)ccc1OC1CCN(C)C1 (stereo not given in full) | 24% (inactive) | 71% (active) | -3% (inactive) | 101% (active) | inactive | inactive | inactive | inactive
17 | Cc1c(NC(=O)COc2ccc(Cl)cc2C(=O)c2cc(F)cc(C(F)(F)F)c2)ccc2ncsc12 | 18% (inactive) | -2% (inactive) | -2% (inactive) | 86% (active) | inactive | inactive | inactive | inactive
18 | O=C(Nc1cc(C(F)(F)F)ccc1Cl)c1ccc(Cn2cc(Br)cn2)cc1 | 67% (active) | 24% (inactive) | -5% (inactive) | 91% (active) | inactive | inactive | inactive | inactive
19 | Nc1nc2cccc3ccc4cccc1c4c32 | 69% (active) | 26% (inactive) | -1% (inactive) | 101% (active) | inactive | inactive | inactive | inactive
20 | CNS(=O)(=O)c1ccc2c(c1)nc(C1CCN(CC3CCC(NC(=O)/C=C/c4ccc(Cl)c(Cl)c4)CC3)CC1)n2C (stereo not given) | 96% (active) | 5% (inactive) | -2% (inactive) | 102% (active) | inactive | inactive | inactive | inactive

Row | Structure (SMILES) | growth inhibition [1] | inhibition [2] | inhibition [3] | growth inhibition [4] | outcome [5] | outcome [6] | outcome [7] | outcome [8]
21 | O=C(Nc1ccc(-c2csc(-c3nc4ccccc4[nH]3)c2)cc1)Nc1ccc(Cl)c(Cl)c1 | 18% (inactive) | 75% (active) | -6% (inactive) | 93% (active) | inactive | inactive | inactive | inactive
22 | Cc1cc(F)ccc1[C@H]1CNCCN1C(=O)N(C)C(C)(C)c1cc(C(F)(F)F)cc(C(F)(F)F)c1 | 100% (active) | 24% (inactive) | -4% (inactive) | 101% (active) | inactive | inactive | inactive | inactive
23 | CC(C)(C)c1nn(-c2ccccc2)c2[nH]c(=O)c(CNCc3ccc4c(c3)OCO4)cc12 | 32% (inactive) | 1% (inactive) | 3% (inactive) | 92% (active) | inactive | inactive | inactive | inactive
24 | c1ccc(-c2cc(NCCNc3cc(-c4ccccc4)nc4ccccc34)c3ccccc3n2)cc1 | 11% (inactive) | -2% (inactive) | 0% (inactive) | 99% (active) | inactive | inactive | inactive | inactive
25 | Clc1ccc(OCc2ccccc2)c(Cc2ccc(-c3nc4ccncc4[nH]3)o2)c1 | 6% (inactive) | 2% (inactive) | -2% (inactive) | 99% (active) | inactive | inactive | inactive | inactive
26 | COc1ccc(Cl)cc1N1CCN(CCCNC(=O)c2ccc(-c3nc4cc(Cl)c(Cl)cc4[nH]3)c(C)c2)CC1 | -1% (inactive) | 4% (inactive) | 2% (inactive) | 101% (active) | inactive | inactive | inactive | inactive
27 | COc1ccc(NC(=O)[C@H](Cc2ccccc2)Nc2cc(C)nc(NCCc3cccnc3)n2)cc1 | 5% (inactive) | 11% (inactive) | -4% (inactive) | 98% (active) | inactive | inactive | inactive | inactive
28 | O=C(Nc1ccccc1)N(Cc1ccc(-c2ccc(CNCc3ccc4c(c3)OCO4)cc2)cc1)C1CCN(Cc2ccccc2)CC1 | 41% (inactive) | 21% (inactive) | -1% (inactive) | 98% (active) | inactive | inactive | inactive | inactive
29 | CCN(CC)CCN(Cc1ccc(-c2ccc(Cl)cc2)cc1)C(=O)Cn1c(CCc2cccc(F)c2F)nc(=O)c2ccccc21 | 75% (active) | 45% (inactive) | -4% (inactive) | 101% (active) | inactive | inactive | inactive | inactive
30 | COC(=O)c1ccc(CCCNCC(O)c2cccc(C(F)(F)F)c2)cc1 (stereo not given) | 88% (active) | 0% (inactive) | 4% (inactive) | 97% (active) | inactive | inactive | inactive | inactive
31 | COc1ccccc1-c1sccc1C(=O)NC1(c2cc(Cl)cc(Cl)c2)CCCC1 | 95% (active) | -5% (inactive) | -3% (inactive) | 88% (active) | inactive | inactive | inactive | inactive
32 | COc1cc(C(=O)Nc2ccc(-c3nc4ccccc4[nH]3)cc2)cc(OC)c1OC | 33% (inactive) | 13% (inactive) | -8% (inactive) | 99% (active) | inactive | inactive | inactive | inactive
33 | CC(=O)Nc1ccc(OCCCCN(Cc2ccccc2C(F)(F)F)c2ccc(C#N)c(C(F)(F)F)c2)c(Cl)c1 | 71% (active) | -1% (inactive) | -3% (inactive) | 98% (active) | inactive | inactive | inactive | inactive
34 | Cc1cccc2[nH]c(-c3cccc(-c4ccc(NC(=O)C5CCCO5)cc4)c3)nc12 (stereo not given) | 13% (inactive) | 10% (inactive) | -4% (inactive) | 91% (active) | inactive | inactive | inactive | inactive
35 | C=CCOc1ccc2ccccc2c1CNCCCCCCNCc1c(OCC=C)ccc2ccccc12 | 98% (active) | 99% (active) | 3% (inactive) | 100% (active) | inactive | inactive | inactive | inactive
36 | Nc1ncc(-c2ccccc2)cc1-c1cccc2ncccc12 | 99% (active) | 82% (active) | -2% (inactive) | 97% (active) | inactive | inactive | inactive | inactive
37 | CCc1c(CCNCCCC(C)CCNCCc2ccc(OC)c(OC)c2CC)ccc(OC)c1OC (stereo not given) | 27% (inactive) | 99% (active) | 1% (inactive) | 100% (active) | inactive | inactive | inactive | inactive
38 | C/C(=C\C(=O)NC1CC1)c1ccccc1OCc1ccccc1 | 1% (inactive) | 3% (inactive) | -1% (inactive) | 90% (active) | inactive | inactive | inactive | inactive
39 | CCOc1ccc2nc(C)cc(NN=Cc3cccc([N+](=O)[O-])c3)c2c1 | 93% (active) | 7% (inactive) | 0% (inactive) | 101% (active) | inactive | inactive | inactive | inactive
40 | Cc1cccc(OCC(=O)Nc2cccc(NC(=O)COc3cccc(C)c3)n2)c1 | 30% (inactive) | -3% (inactive) | 0% (inactive) | 98% (active) | inactive | inactive | inactive | inactive
